# PMC7862700, “An all-to-all approach to the identification of sequence-specific readers for epigenetic DNA modifications on cytosine”
# What was measured:
# Assay in all cases: DAPPL (digital affinity profiling via proximity ligation, sequencing); 10 mM Tris-HCl pH 7.5, 50 mM NaCl, 1 mM DTT, 4% glycerol, room temperature, 30 min; GST-TFs on glutathione beads, 16-mer random dsDNA library, 0.1% formaldehyde crosslink after washing; high values mean tight binding
# Settings in all cases: protein: recombinant; tags: N-terminal GST; dsDNA, one strand shown
# FLI1 = target: T1, FLI1 (Homo sapiens, UniProt Q01543 1-452)
# T1 sequence: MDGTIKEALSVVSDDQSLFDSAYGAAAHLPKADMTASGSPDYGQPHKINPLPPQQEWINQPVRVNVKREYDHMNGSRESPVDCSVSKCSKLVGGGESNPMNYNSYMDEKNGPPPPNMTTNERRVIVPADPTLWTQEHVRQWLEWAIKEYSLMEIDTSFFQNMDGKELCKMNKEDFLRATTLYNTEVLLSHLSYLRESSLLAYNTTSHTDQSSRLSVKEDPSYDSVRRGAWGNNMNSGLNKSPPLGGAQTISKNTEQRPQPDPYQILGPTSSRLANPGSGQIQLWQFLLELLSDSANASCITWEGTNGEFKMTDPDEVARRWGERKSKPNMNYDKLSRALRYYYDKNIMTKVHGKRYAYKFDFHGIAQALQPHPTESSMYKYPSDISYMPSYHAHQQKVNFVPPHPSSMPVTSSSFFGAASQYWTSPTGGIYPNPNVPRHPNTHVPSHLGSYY
# Method in brief: (§1)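 Binding signal is given per hexamer as its read frequency for a factor divided by its frequency in the tag-only sample. GST-fused human transcription factors were expressed in yeast, captured on glutathione beads, barcoded with DNA and pooled with that sample, then incubated with 200 nmole of a 16-mer random double-stranded DNA library in Tris/NaCl/DTT/glycerol buffer for 30 min at room temperature. The pools were then washed, crosslinked, proximity-ligated, amplified by PCR and sequenced on an Illumina NextSeq500.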
# ELK1 = target: T2, ELK1 (Homo sapiens, UniProt P19419 1-428)
# T2 sequence: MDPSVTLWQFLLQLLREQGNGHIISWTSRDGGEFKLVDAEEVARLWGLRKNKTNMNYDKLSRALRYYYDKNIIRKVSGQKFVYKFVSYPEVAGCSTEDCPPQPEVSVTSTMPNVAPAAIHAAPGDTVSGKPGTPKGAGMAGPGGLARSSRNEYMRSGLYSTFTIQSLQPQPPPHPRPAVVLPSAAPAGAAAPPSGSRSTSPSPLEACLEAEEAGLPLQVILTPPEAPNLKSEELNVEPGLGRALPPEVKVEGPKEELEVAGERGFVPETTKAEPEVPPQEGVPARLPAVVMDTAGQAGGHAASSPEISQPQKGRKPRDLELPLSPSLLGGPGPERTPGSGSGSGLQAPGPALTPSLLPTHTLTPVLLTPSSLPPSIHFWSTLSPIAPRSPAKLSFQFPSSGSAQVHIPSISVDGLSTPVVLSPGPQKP
# Method in brief: as §1
# GABPA = target: T3, GABPA (Homo sapiens, UniProt Q06546 1-454)
# T3 sequence: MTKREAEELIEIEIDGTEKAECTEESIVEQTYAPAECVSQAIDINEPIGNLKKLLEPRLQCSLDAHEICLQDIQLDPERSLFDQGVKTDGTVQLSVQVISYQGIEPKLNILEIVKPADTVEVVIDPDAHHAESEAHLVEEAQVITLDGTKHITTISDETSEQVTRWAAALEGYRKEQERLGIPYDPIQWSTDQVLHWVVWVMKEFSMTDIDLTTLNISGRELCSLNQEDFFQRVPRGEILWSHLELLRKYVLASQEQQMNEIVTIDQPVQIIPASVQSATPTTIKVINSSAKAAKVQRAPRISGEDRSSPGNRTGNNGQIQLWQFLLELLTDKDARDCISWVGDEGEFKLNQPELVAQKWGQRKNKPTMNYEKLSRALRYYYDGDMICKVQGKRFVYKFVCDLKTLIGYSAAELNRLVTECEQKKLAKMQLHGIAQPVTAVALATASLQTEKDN
# Method in brief: as §1
# ERG = target: T4, ERG (Homo sapiens, UniProt P11308 1-479)
# T4 sequence: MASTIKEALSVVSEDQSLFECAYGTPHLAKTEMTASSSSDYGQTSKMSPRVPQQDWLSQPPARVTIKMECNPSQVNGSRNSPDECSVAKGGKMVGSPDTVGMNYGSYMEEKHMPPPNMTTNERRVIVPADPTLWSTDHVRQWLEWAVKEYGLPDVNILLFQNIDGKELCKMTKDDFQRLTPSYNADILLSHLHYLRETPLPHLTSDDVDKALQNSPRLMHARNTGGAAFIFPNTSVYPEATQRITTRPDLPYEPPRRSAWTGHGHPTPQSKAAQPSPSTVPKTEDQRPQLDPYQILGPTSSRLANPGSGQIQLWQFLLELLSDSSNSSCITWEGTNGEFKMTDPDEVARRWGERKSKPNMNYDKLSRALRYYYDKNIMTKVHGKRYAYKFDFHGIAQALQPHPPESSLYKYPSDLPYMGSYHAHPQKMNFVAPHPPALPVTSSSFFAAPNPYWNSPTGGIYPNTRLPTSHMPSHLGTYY
# Method in brief: as §1
# ELF1 = ELF1 (Homo sapiens, UniProt P32519 1-619)
# Chain of ELF1 (P32519 whole entry): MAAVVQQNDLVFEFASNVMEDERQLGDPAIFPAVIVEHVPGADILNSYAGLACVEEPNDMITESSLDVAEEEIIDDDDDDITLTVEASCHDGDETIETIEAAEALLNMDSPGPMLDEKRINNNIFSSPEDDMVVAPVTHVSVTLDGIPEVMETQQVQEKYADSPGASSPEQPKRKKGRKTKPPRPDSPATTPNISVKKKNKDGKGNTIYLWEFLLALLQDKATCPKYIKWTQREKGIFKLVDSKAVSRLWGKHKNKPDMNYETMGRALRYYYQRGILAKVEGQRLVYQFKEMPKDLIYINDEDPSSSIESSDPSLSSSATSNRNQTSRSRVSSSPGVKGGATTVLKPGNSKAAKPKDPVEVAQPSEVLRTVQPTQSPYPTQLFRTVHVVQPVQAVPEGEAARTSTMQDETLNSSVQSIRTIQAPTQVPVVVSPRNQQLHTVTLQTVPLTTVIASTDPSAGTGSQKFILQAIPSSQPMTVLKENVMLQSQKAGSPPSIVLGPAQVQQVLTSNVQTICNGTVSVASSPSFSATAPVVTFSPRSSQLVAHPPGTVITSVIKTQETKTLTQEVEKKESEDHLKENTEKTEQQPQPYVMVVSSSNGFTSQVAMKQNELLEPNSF
# Method in brief: as §1
# EHF = target: T5, EHF (Homo sapiens, UniProt Q9NZC4 1-300)
# T5 sequence: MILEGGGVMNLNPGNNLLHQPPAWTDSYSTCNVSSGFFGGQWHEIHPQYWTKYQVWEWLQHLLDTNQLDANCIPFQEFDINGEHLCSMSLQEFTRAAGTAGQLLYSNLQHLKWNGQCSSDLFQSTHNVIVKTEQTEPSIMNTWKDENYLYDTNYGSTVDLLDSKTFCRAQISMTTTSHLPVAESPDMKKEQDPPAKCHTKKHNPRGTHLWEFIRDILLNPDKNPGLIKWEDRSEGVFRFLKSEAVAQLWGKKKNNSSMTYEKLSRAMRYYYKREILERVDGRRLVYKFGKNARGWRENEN
# Method in brief: as §1
# SPI1 = SPI1 (Homo sapiens, UniProt P17947 1-270)
# Method in brief: as §1
# SPIB = SPIB (Homo sapiens, UniProt Q01892 1-262)
# Chain of SPIB (Q01892 whole entry): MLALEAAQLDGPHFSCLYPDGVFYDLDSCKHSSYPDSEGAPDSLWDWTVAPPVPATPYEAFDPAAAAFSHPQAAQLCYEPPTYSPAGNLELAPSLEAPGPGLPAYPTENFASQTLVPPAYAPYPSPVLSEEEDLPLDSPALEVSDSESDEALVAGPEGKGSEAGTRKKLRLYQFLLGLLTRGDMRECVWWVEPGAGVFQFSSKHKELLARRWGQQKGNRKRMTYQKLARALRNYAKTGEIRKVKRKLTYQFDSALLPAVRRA
# Method in brief: as §1
# ELK3 = target: T6, ELK3 (Homo sapiens, UniProt P41970 1-407)
# T6 sequence: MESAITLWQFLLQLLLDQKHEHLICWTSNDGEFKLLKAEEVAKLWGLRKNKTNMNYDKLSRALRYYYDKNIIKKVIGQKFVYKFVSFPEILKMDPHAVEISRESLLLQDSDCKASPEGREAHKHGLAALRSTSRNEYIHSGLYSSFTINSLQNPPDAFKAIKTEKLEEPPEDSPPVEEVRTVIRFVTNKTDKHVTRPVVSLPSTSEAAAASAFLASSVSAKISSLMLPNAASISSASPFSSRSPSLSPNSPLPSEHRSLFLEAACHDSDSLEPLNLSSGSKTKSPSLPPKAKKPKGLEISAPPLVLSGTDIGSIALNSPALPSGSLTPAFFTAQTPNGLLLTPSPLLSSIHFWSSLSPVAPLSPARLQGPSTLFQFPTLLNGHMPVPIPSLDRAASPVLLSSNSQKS
# Method in brief: as §1
# FEV = target: T7, FEV (Homo sapiens, UniProt Q99581 1-238)
# T7 sequence: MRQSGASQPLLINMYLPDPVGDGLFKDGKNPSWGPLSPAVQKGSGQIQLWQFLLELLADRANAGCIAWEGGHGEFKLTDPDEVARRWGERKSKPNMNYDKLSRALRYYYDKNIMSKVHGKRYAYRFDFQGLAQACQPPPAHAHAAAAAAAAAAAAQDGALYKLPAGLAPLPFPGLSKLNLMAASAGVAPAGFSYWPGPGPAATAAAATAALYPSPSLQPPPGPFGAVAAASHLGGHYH
# Method in brief: as §1
# ETV5 = ETV5 (Homo sapiens, UniProt P41161 1-510)
# Chain of ETV5 (P41161 whole entry): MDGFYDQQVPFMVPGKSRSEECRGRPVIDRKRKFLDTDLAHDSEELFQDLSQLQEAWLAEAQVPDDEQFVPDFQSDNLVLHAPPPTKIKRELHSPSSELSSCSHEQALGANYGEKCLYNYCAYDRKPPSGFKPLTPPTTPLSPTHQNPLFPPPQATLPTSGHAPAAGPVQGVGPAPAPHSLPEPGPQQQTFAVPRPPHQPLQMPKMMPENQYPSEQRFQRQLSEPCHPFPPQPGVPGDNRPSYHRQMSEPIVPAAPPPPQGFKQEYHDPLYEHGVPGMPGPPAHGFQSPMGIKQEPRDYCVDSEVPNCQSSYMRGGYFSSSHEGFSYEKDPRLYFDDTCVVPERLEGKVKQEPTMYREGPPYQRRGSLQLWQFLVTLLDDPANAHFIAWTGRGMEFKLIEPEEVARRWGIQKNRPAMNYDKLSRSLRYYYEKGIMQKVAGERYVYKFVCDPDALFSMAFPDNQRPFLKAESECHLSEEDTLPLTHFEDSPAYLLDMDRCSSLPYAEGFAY
# Method in brief: as §1
# SPIC = target: T8, SPIC (Homo sapiens, UniProt Q8N5J4 1-248)
# T8 sequence: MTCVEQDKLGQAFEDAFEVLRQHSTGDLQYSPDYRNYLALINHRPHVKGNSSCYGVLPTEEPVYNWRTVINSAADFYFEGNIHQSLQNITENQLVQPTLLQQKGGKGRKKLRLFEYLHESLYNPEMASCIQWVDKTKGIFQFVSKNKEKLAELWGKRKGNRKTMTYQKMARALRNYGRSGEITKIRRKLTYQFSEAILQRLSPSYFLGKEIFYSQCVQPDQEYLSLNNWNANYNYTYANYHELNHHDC
# Method in brief: as §1
# ELF4 = ELF4 (Homo sapiens, UniProt Q99607 1-663)
# Chain of ELF4 (Q99607 whole entry): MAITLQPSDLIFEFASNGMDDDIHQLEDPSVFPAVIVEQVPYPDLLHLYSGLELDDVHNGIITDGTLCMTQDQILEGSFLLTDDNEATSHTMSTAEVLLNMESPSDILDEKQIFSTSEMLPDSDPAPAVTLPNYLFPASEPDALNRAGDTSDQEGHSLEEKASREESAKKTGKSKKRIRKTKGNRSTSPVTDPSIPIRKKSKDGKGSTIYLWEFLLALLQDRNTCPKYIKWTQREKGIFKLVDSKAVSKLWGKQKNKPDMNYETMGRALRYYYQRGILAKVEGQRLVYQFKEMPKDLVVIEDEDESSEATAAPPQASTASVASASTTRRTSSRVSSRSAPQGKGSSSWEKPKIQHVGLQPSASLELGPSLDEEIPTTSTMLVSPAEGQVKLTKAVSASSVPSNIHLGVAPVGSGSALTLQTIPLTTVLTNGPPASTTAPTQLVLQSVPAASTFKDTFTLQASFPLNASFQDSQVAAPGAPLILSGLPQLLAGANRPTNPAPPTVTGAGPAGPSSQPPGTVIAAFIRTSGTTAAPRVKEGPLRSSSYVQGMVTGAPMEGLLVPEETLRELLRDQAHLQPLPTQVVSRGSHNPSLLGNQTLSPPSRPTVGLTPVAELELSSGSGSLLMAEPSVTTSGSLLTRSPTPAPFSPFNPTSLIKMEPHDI
# Method in brief: as §1
# ETV1 = ETV1 (Homo sapiens, UniProt P50549 1-477)
# Chain of ETV1 (P50549 whole entry): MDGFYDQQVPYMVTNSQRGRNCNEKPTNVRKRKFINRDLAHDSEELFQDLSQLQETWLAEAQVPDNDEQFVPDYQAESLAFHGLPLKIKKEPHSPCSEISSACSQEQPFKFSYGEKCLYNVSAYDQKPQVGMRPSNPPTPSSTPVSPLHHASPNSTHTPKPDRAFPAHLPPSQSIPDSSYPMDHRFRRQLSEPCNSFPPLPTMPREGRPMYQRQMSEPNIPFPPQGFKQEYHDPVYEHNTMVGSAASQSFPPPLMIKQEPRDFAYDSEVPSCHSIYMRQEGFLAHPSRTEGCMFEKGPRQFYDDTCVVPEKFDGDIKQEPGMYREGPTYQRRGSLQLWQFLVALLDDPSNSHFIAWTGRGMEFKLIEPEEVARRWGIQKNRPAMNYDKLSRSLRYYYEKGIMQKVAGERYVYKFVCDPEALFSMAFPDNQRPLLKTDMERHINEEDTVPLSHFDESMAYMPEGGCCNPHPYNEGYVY
# Method in brief: as §1
# ETV3L = target: T9, ETV3L (Homo sapiens, UniProt Q6ZN32 1-361)
# T9 sequence: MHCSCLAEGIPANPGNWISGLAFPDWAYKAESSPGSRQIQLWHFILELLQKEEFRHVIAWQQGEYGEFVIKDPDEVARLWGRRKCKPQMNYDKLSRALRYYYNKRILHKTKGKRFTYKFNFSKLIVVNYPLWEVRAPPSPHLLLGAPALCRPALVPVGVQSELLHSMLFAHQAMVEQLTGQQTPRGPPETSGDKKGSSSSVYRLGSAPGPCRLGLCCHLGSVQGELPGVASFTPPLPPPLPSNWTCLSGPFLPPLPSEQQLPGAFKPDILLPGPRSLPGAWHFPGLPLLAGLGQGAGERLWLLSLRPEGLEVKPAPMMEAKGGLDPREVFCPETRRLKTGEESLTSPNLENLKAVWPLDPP
# Method in brief: as §1
# ETS2 = target: T10, ETS2 (Homo sapiens, UniProt P15036 1-469)
# T10 sequence: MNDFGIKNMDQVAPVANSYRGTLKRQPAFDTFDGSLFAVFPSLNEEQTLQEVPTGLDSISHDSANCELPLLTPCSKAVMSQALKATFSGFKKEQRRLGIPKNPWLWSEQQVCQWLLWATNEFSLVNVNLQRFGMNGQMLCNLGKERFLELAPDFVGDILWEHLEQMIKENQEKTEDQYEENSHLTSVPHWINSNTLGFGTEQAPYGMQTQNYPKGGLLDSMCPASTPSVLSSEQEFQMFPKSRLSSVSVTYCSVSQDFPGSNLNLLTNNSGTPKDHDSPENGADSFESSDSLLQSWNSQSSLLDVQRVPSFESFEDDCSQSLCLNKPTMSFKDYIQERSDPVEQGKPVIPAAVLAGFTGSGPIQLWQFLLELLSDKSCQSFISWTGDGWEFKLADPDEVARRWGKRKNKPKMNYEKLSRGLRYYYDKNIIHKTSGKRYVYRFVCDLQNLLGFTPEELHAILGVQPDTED
# Method in brief: as §1
# ELF5 = target: T11, ELF5 (Homo sapiens, UniProt Q9UKW6-2 1-255)
# T11 sequence: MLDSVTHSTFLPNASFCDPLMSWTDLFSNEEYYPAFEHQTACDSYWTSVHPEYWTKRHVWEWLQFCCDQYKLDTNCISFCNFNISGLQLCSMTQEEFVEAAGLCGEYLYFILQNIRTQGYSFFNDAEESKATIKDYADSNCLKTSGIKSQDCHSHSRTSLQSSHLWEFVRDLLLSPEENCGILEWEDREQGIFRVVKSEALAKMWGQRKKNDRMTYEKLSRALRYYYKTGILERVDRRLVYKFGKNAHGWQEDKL
# Method in brief: as §1
# ETV3 = target: T12, ETV3 (Homo sapiens, UniProt P41162-2 1-143)
# T12 sequence: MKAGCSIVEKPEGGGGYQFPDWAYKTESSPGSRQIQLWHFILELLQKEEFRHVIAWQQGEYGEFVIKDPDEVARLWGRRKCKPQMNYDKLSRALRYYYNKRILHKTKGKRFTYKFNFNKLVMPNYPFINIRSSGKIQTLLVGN
# Method in brief: as §1
# ETV6 = ETV6 (Homo sapiens, UniProt P41212 1-452)
# Chain of ETV6 (P41212 whole entry): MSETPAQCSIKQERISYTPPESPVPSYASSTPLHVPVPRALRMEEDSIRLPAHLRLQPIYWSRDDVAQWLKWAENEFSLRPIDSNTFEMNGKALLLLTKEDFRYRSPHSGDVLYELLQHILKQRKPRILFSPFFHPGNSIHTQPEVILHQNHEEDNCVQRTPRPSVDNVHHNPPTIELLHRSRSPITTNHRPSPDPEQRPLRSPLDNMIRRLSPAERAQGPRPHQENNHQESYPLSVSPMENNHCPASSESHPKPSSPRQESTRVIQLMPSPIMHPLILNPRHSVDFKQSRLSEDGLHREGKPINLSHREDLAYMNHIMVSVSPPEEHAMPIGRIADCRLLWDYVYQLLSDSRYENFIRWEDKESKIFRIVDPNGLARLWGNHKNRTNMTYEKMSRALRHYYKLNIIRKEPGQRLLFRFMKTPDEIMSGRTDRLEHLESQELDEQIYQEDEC
# Method in brief: as §1
sequence,measurement,setting,value
GCTGCC,binding signal,FLI1,"1.13 fold enrichment (6-mer frequency, TF over GST control)"
same,binding signal,ELK1,"1.08 fold enrichment (6-mer frequency, TF over GST control)"
same,binding signal,GABPA,"1.18 fold enrichment (6-mer frequency, TF over GST control)"
same,binding signal,ERG,"1.02 fold enrichment (6-mer frequency, TF over GST control)"
same,binding signal,ELF1,"1.03 fold enrichment (6-mer frequency, TF over GST control)"
same,binding signal,EHF,"1.24 fold enrichment (6-mer frequency, TF over GST control)"
same,binding signal,SPI1,"1.06 fold enrichment (6-mer frequency, TF over GST control)"
same,binding signal,SPIB,"1.03 fold enrichment (6-mer frequency, TF over GST control)"
same,binding signal,ELK3,"1.05 fold enrichment (6-mer frequency, TF over GST control)"
same,binding signal,FEV,"1.14 fold enrichment (6-mer frequency, TF over GST control)"
same,binding signal,ETV5,"1.04 fold enrichment (6-mer frequency, TF over GST control)"
same,binding signal,SPIC,"1.01 fold enrichment (6-mer frequency, TF over GST control)"
same,binding signal,ELF4,"1.06 fold enrichment (6-mer frequency, TF over GST control)"
same,binding signal,ETV1,"1.19 fold enrichment (6-mer frequency, TF over GST control)"
same,binding signal,ETV3L,"1.03 fold enrichment (6-mer frequency, TF over GST control)"
same,binding signal,ETS2,"1.08 fold enrichment (6-mer frequency, TF over GST control)"
same,binding signal,ELF5,"1.09 fold enrichment (6-mer frequency, TF over GST control)"
same,binding signal,ETV3,"1.12 fold enrichment (6-mer frequency, TF over GST control)"
same,binding signal,ETV6,"1.13 fold enrichment (6-mer frequency, TF over GST control)"
